Data on 40 sequences can be found in article PMC7862700, “An all-to-all approach to the identification of sequence-specific readers for epigenetic DNA modifications on cytosine”.

One test deals with T1, ETS2 (Homo sapiens, UniProt P15036 1-469).
T1 sequence: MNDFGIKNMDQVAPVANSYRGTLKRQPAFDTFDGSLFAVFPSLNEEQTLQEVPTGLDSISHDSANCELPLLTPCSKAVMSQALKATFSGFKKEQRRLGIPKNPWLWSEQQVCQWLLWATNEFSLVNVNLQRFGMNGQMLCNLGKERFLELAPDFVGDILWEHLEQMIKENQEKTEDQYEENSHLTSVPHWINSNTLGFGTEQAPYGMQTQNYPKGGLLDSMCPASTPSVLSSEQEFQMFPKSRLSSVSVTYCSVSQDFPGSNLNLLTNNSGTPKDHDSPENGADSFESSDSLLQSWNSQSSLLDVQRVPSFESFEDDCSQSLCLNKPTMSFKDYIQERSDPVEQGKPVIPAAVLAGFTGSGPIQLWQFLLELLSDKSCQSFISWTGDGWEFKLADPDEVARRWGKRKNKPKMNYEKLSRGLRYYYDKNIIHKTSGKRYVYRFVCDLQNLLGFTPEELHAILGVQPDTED
Briefly: DAPPL (digital affinity profiling via proximity ligation, sequencing); 10 mM Tris-HCl pH 7.5, 50 mM NaCl, 1 mM DTT, 4% glycerol, room temperature, 30 min; GST-TFs on glutathione beads, 16-mer random dsDNA library, 0.1% formaldehyde crosslink after washing; high values mean tight binding. Conditions: protein: recombinant; tags: N-terminal GST; dsDNA, one strand shown. The essentials:
(§1)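 Binding signal is each hexamer's read frequency for a factor divided by its frequency in the tag-only sample. The factors were GST-fused human transcription factors from yeast, captured on glutathione beads, DNA-barcoded and pooled with that sample. Pools were incubated with 200 nmole of a random double-stranded 16-mer DNA library in Tris/NaCl/DTT/glycerol buffer at room temperature for 30 min, then washed, crosslinked with 0.1% formaldehyde, proximity-ligated with BsaI/T4 ligase (1 h, 37 °C), PCR-amplified and sequenced on an Illumina NextSeq500.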
For CAGGAA, the binding signal is 1.75 fold enrichment (6-mer frequency, TF over GST control).

For CCCATC, the binding signal was 1.22 fold enrichment (6-mer frequency, TF over GST control).

On to ACCCAC, for which the binding signal was 1.15 fold enrichment (6-mer frequency, TF over GST control).

Regarding CCTTAT, the binding signal was 1.41 fold enrichment (6-mer frequency, TF over GST control).

As to CTTCTA, the binding signal was 1.53 fold enrichment (6-mer frequency, TF over GST control).

Consider GACCTG, for which the binding signal is 1.19 fold enrichment (6-mer frequency, TF over GST control).

Turning to TCCCCG, the binding signal was 1.11 fold enrichment (6-mer frequency, TF over GST control).

In the case of AAGCAG, the binding signal is 1.14 fold enrichment (6-mer frequency, TF over GST control).

Take ATACTA: the binding signal was 1.24 fold enrichment (6-mer frequency, TF over GST control).

Consider TGGTAC, for which the binding signal was 1.19 fold enrichment (6-mer frequency, TF over GST control).

As for TAAATA, the binding signal is 1.27 fold enrichment (6-mer frequency, TF over GST control).

As for TAAACC, the binding signal was 1.22 fold enrichment (6-mer frequency, TF over GST control).

As for AAAAGG, the binding signal was 1.11 fold enrichment (6-mer frequency, TF over GST control).

Take ATTACT: the binding signal is 1.31 fold enrichment (6-mer frequency, TF over GST control).

As to GATGCG, the binding signal was 1.2 fold enrichment (6-mer frequency, TF over GST control).

For the sequence TAGGCT, the binding signal was 1.29 fold enrichment (6-mer frequency, TF over GST control).

For ATATTT, the binding signal is 1.58 fold enrichment (6-mer frequency, TF over GST control).

For the sequence TTTGGC, the binding signal was 1.18 fold enrichment (6-mer frequency, TF over GST control).

As for TACGTC, the binding signal is 1.2 fold enrichment (6-mer frequency, TF over GST control).

For the sequence TATACC, the binding signal is 1.24 fold enrichment (6-mer frequency, TF over GST control).

The target of a further test is T2, SPDEF (Homo sapiens, UniProt O95238 1-335).
T2 sequence: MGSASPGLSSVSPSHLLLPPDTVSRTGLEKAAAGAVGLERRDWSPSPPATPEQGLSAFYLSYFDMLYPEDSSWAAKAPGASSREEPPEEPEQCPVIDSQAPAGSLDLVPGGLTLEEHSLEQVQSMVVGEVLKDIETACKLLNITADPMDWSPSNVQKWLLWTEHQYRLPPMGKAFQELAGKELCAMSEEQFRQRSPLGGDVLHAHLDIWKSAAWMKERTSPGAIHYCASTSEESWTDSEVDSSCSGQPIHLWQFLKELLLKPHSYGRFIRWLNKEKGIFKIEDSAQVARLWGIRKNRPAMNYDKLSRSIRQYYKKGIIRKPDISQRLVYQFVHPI
The description is as above. The following applies: protein: recombinant; tags: N-terminal GST; dsDNA, one strand shown. The essentials: as §1
CAAACT: the binding signal is 1.16 fold enrichment (6-mer frequency, TF over GST control).

For the sequence ACGGCC, the binding signal was 1.17 fold enrichment (6-mer frequency, TF over GST control).

In the case of CATTTC, the binding signal is 1.75 fold enrichment (6-mer frequency, TF over GST control).

Turning to CGTTAT, the binding signal was 1.08 fold enrichment (6-mer frequency, TF over GST control).

Turning to ATATGT, the binding signal was 1.13 fold enrichment (6-mer frequency, TF over GST control).

Take GAAACG: the binding signal is 1.23 fold enrichment (6-mer frequency, TF over GST control).

As for ATGATT, the binding signal is 1.15 fold enrichment (6-mer frequency, TF over GST control).

Consider CTGCCC, for which the binding signal was 1.23 fold enrichment (6-mer frequency, TF over GST control).

In the case of TCCGGG, the binding signal is 2.46 fold enrichment (6-mer frequency, TF over GST control).

In the case of CCCCCA, the binding signal was 1.22 fold enrichment (6-mer frequency, TF over GST control).

Take ATAGTT: the binding signal was 1.12 fold enrichment (6-mer frequency, TF over GST control).

ATGTAC: the binding signal was 1.67 fold enrichment (6-mer frequency, TF over GST control).

ATGGGT: the binding signal was 1.42 fold enrichment (6-mer frequency, TF over GST control).

Consider CCGAGC, for which the binding signal was 1.06 fold enrichment (6-mer frequency, TF over GST control).

For the sequence CCCTTG, the binding signal was 1.28 fold enrichment (6-mer frequency, TF over GST control).

Regarding TTGCTA, the binding signal is 1.31 fold enrichment (6-mer frequency, TF over GST control).

Take CACAAC: the binding signal was 1.25 fold enrichment (6-mer frequency, TF over GST control).

Turning to GATTTG, the binding signal was 1.19 fold enrichment (6-mer frequency, TF over GST control).

As for GAAACA, the binding signal is 1.3 fold enrichment (6-mer frequency, TF over GST control).

For the sequence GGATGC, the binding signal was 1.91 fold enrichment (6-mer frequency, TF over GST control).

As for CAGGAA, the binding signal was 1.53 fold enrichment (6-mer frequency, TF over GST control).

On to CCCATC, for which the binding signal was 1.07 fold enrichment (6-mer frequency, TF over GST control).

As to ACCCAC, the binding signal was 1.21 fold enrichment (6-mer frequency, TF over GST control).

As for CCTTAT, the binding signal was 1.71 fold enrichment (6-mer frequency, TF over GST control).

CTTCTA: the binding signal is 1.3 fold enrichment (6-mer frequency, TF over GST control).

For GACCTG, the binding signal is 1.12 fold enrichment (6-mer frequency, TF over GST control).

As to TCCCCG, the binding signal was 1.14 fold enrichment (6-mer frequency, TF over GST control).

As for AAGCAG, the binding signal is 1.13 fold enrichment (6-mer frequency, TF over GST control).

Take ATACTA: the binding signal was 1.17 fold enrichment (6-mer frequency, TF over GST control).

As to TGGTAC, the binding signal is 1.11 fold enrichment (6-mer frequency, TF over GST control).

As for TAAATA, the binding signal is 1.15 fold enrichment (6-mer frequency, TF over GST control).

In the case of TAAACC, the binding signal is 1.28 fold enrichment (6-mer frequency, TF over GST control).

As for AAAAGG, the binding signal is 1.07 fold enrichment (6-mer frequency, TF over GST control).

ATTACT: the binding signal is 1.26 fold enrichment (6-mer frequency, TF over GST control).

For GATGCG, the binding signal was 1.25 fold enrichment (6-mer frequency, TF over GST control).

On to TAGGCT, for which the binding signal was 1.24 fold enrichment (6-mer frequency, TF over GST control).

On to ATATTT, for which the binding signal was 1.54 fold enrichment (6-mer frequency, TF over GST control).

On to TTTGGC, for which the binding signal is 1.12 fold enrichment (6-mer frequency, TF over GST control).

Consider TACGTC, for which the binding signal is 1.33 fold enrichment (6-mer frequency, TF over GST control).

With TATACC, the binding signal was 1.26 fold enrichment (6-mer frequency, TF over GST control).

The target in another test is T3, ETV7 (Homo sapiens, UniProt Q9Y603 1-341).
T3 sequence: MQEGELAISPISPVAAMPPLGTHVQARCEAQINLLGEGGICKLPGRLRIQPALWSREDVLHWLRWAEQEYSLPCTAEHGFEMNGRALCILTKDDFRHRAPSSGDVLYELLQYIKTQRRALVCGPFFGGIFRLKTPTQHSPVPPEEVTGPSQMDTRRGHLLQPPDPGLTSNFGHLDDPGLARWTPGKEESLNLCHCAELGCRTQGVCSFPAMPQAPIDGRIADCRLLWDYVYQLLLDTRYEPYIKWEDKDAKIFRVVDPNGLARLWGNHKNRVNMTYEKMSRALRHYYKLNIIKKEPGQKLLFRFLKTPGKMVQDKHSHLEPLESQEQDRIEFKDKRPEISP
The test is described as above. The following applies: protein: recombinant; tags: N-terminal GST; dsDNA, one strand shown. The method in brief:
as §1
In the case of CAAACT, the binding signal is 1.15 fold enrichment (6-mer frequency, TF over GST control).

With ACGGCC, the binding signal was 1.13 fold enrichment (6-mer frequency, TF over GST control).

On to CATTTC, for which the binding signal was 1.68 fold enrichment (6-mer frequency, TF over GST control).

As for CGTTAT, the binding signal was 1.21 fold enrichment (6-mer frequency, TF over GST control).

Take ATATGT: the binding signal is 1.16 fold enrichment (6-mer frequency, TF over GST control).

Consider GAAACG, for which the binding signal is 1.4 fold enrichment (6-mer frequency, TF over GST control).

Regarding ATGATT, the binding signal was 1.17 fold enrichment (6-mer frequency, TF over GST control).

In the case of CTGCCC, the binding signal is 1.15 fold enrichment (6-mer frequency, TF over GST control).

For TCCGGG, the binding signal is 1.44 fold enrichment (6-mer frequency, TF over GST control).

For CCCCCA, the binding signal was 1.11 fold enrichment (6-mer frequency, TF over GST control).

Consider ATAGTT, for which the binding signal is 1.19 fold enrichment (6-mer frequency, TF over GST control).

Turning to ATGTAC, the binding signal was 1.41 fold enrichment (6-mer frequency, TF over GST control).

As for ATGGGT, the binding signal is 1.41 fold enrichment (6-mer frequency, TF over GST control).

Consider CCGAGC, for which the binding signal was 1.15 fold enrichment (6-mer frequency, TF over GST control).

Take CCCTTG: the binding signal was 1.18 fold enrichment (6-mer frequency, TF over GST control).

TTGCTA: the binding signal is 1.37 fold enrichment (6-mer frequency, TF over GST control).

In the case of CACAAC, the binding signal was 1.13 fold enrichment (6-mer frequency, TF over GST control).

On to GATTTG, for which the binding signal is 1.15 fold enrichment (6-mer frequency, TF over GST control).

Take GAAACA: the binding signal is 1.35 fold enrichment (6-mer frequency, TF over GST control).

As for GGATGC, the binding signal is 1.22 fold enrichment (6-mer frequency, TF over GST control).

On to CAGGAA, for which the binding signal was 1.52 fold enrichment (6-mer frequency, TF over GST control).

CCCATC: the binding signal was 1.08 fold enrichment (6-mer frequency, TF over GST control).

As to ACCCAC, the binding signal was 1.18 fold enrichment (6-mer frequency, TF over GST control).

CCTTAT: the binding signal is 1.49 fold enrichment (6-mer frequency, TF over GST control).

As to CTTCTA, the binding signal was 1.43 fold enrichment (6-mer frequency, TF over GST control).

For GACCTG, the binding signal is 1.17 fold enrichment (6-mer frequency, TF over GST control).

Consider TCCCCG, for which the binding signal was 1.15 fold enrichment (6-mer frequency, TF over GST control).

For the sequence AAGCAG, the binding signal is 1.14 fold enrichment (6-mer frequency, TF over GST control).

With ATACTA, the binding signal was 1.14 fold enrichment (6-mer frequency, TF over GST control).

In the case of TGGTAC, the binding signal was 1.14 fold enrichment (6-mer frequency, TF over GST control).

Take TAAATA: the binding signal is 1.31 fold enrichment (6-mer frequency, TF over GST control).

Regarding TAAACC, the binding signal was 1.22 fold enrichment (6-mer frequency, TF over GST control).

With AAAAGG, the binding signal is 1.16 fold enrichment (6-mer frequency, TF over GST control).

Turning to ATTACT, the binding signal is 1.25 fold enrichment (6-mer frequency, TF over GST control).

Regarding GATGCG, the binding signal was 1.22 fold enrichment (6-mer frequency, TF over GST control).

Consider TAGGCT, for which the binding signal was 1.35 fold enrichment (6-mer frequency, TF over GST control).

For ATATTT, the binding signal was 1.67 fold enrichment (6-mer frequency, TF over GST control).

Consider TTTGGC, for which the binding signal was 1.24 fold enrichment (6-mer frequency, TF over GST control).

For TACGTC, the binding signal was 1.27 fold enrichment (6-mer frequency, TF over GST control).

On to TATACC, for which the binding signal is 1.15 fold enrichment (6-mer frequency, TF over GST control).
